# Test results published in the supplement of paper PMC11417369.
# Over roughly 25,000 sequences, “ln(normalized median fluorescence intensity)” has its median near 9.3; the highest 2% begin near 10. The entries come from a sample that favours the highest values as a whole.
# Test system: PF3D7_0420300 AP2 domain 1 (GST-tagged)
# Assay: gcPBM binding intensity (ln(normalized median fluorescence intensity)); higher = stronger DNA binding
# Method in brief: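 For binding intensity, the highest Masliner-normalised natural-log median intensity across replicate spots of either probe orientation was taken. Protein bound to the array was stained with Alexa488 anti-GST antibody and scanned at 488 nm. The protein, GST-tagged P. falciparum DNA-binding domains from E. coli at about 25 μg on average, had been applied for 1 h to an Agilent 4 × 180k array of primer-extended double-stranded 36-bp intergenic genomic probes and negative controls.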
row,Sequence,gcPBM binding intensity (ln)
1,AATTAAAATAATAATACACACATCATAGAAAAAGAC [CACACA_site292],10.4
2,AAAAAAAAAACATACACACACACAAATATTTATATA [CACACA_site437],10.1
3,CGCAACACTATTTGGGTGCTCTTCAAAAAAAAAAAA [GTGCAC_site9598],8.56
4,AGTGTATTAAATTTTGAACACACAAAATAAAACATA [CACACA_site8483],9.43
5,TTTATTAAGAAACACACACACACACCCAAAATAAAA [CACACA_site242],10
6,TTTATATTATAATATAATAATGATCTTAATTTTTTT [XGTACX_negctrl_site100],8.91
7,ATTCATTCATATGTTACACACACACGCCCACATAAA [CACACA_site7513],10.3
8,GGAGCACCCAGACACACACACACATATATATATATA [CACACA_site336],10.1
9,TATATTAAACCATGTAGTACCTTGAATAAATATTAT [XGTACX_site8254],9.23
10,TATACGCAGAAACACACACACATACACCCACATACA [CACACA_site1723],10
11,AACATAAAAATTGAAGCACACACACTAATGAAATAC [CACACA_site8287],10.2
12,TATTAATATATAGTAGTGCAATAAAGATATACTGAA,9.39
13,AAAAAAAAAAAAAACACACACACAAAATAAACAAAC [CACACA_site2720],10.3
14,ACATCAAGCAGACACACACACACACCCACCCACCCA [CACACA_site8012],10.4
15,AAAAAAAAAAAACACACACACAAAATAAACAAACAA [CACACA_site2721],10.3
16,ATTATGCACAGACACACACACACACTACTAAAAAAT [CACACA_site7252],10.1
17,TAAAAAATATAAACTGCACACACAAAAAAAAAAGAG [CACACA_site8379],10.2
18,TATATTTATTTATATACACACACTTGTATAAAAAAT [CACACA_site2036],9.4
19,AGAAAGAAAATATATACACACAAAAAAAAATATATA [CACACA_site1412],9.93
20,AAAAATATAATATAATGTACACATAAACAAAAAAAA [XGTACX_site3658],9.58
21,AACTTTTAGAAGAACACACACATATAGATTATGACC [CACACA_site6256],9.86
22,TCATTTCACGGACACACACACACAATATATTTCCTT [CACACA_site6023],10.2
23,AACAAACACAGACACACACACACACCCAAATGATTA [CACACA_site2431],10.2

row,Sequence,gcPBM binding intensity (ln)
1,AAAAAAAAAAAAAAAACACACATTTAGCAATCTACA [CACACA_site3706],9.32
2,ACAAATAAAAATATTACACACACTATTATATTGATA [CACACA_site1494],9.86
3,ATATATATATATTATGTGCGCATATACCATTTTAAT [GTGCAC_site9575],9.32
4,ATAATGTGTTAGGCGTGTACACAATTGTATGGTTTA [XGTACX_site2377],9.45
5,ATTTGGCATGGACACACACACACACCGACAGACATA [CACACA_site4491],10.2
6,TTTTATAAATCTAAACGTATCTAAATGAATAATTAA [GTGCAC_negctrl_site44],8.84
7,GAGAAATGGGGACACACACACATATTATAGATATAT [CACACA_site6829],10.1
8,AGGATAAAAGTTATGGTGCATTAACCTATTTAAATA,9.14
9,TTTCTTTTTTTTTTTATTTACCTGAATTATGTATTA [TGCATGCA_negctrl_site345],9.24
10,TAAATACAGAAACACACACACAAATATATACATACA [CACACA_site2880],10.1
11,ATGGGTATATTTCCACGTACAAAAAATCCGAATTGC [XGTACX_site1490],9.23
12,TCAAGAGTTATATAAACACACATACATACAGACATA [CACACA_site6998],9.6
13,ACAAAATAAAAACACACACACAAACACAAAAAAATA [CACACA_site3390],10.3
14,CTCAATATTATTACTACACACAAATTAAAATTTTCC [CACACA_site4203],9.45
15,AAAAAGAAAAAACTTACACACATATATACAGACATG [CACACA_site550],9.93
16,TAGTGTATGATAATATGTACATACATTTATATAATA [XGTACX_site6330],9.11
17,GTGCATATCTGATATACACACAATAAAATAGTATGT [CACACA_site7203],9.33
18,TACATATATATAAATACACACACACCCACCTTATAA [CACACA_site9346],10.1
19,AAAATATAATATAATGCACACATAAAACAAAAAAAA [CACACA_site8989],9.74
20,TAAATTTTAATATGCACACAAAATGTTATATTAAAA [CACACA_site4366],9.11
21,GTAACATACACATATACACACACACCGATATACATA [CACACA_site8278],10.2
22,CTATTTCAGAAACACACACACACAAACAAACATATA [CACACA_site978],9.93
23,AATATAAATAAAAACACACACACACCCATATATATA [CACACA_site2267],10.1

row,Sequence,gcPBM binding intensity (ln)
1,CATAAATACATACATACACACATATATATATATATA [CACACA_site2106],9.5
2,GTACATAGGTATAGCACACACAAATGTAGGTATTTT [CACACA_site4049],9.65
3,TAAACAGACATATAAACACACATACATACATACATA [CACACA_site7215],9.56
4,TATTAATACAGACACACACACACACTAATTAAAATA [CACACA_site7967],10.1
5,ATACATATATATATATGTACATATATTTATATTTAT [XGTACX_site3155],9.21
6,TGAACACGCACAAATACACACAAAAAAAATAAATAA [CACACA_site6257],9.63
7,CTAAAAATTTTAATTGCACACCACGTTGGACTATTT [CACACA_site1489],9.24
8,AAATATTATACAAAAAAAAAAAAAAAAAAAATATAT [CACACA_negctrl_site52],9.39
9,TACCTATAAAAGTACACACACACACGGATATAAATA [CACACA_site6569],10.3
10,CACGCGCCCGGACACACACACACACCCATATATATA [CACACA_site5251],10.2
11,CAAATACCCGGACACACACACACAAAAAAAAAAAAA [CACACA_site4441],9.99
12,ACTTATTTATTTTTAGTGCATTTAGTTTTATTTTAT,9.63
13,CACCCACCCACATACACACACATACACATATATATA [CACACA_site1722],10.2
14,TAAAAAGGAAGACACACACACACATATATAAATATA [CACACA_site7657],10.2
15,TTTATTAAACTTGACACACACACACCCACATATATA [CACACA_site760],10.2
16,AACACGCACAGACACACACACAAAAATGATTAAAAA [CACACA_site7195],9.67
17,ATACATATATTAGGATGTACGTTTATTTTAGTTATT [XGTACX_site7169],9.47
18,AGCAGTCGACAGGACAGTACACAGTAGCCAGGAAAT [XGTACX_site4929],9.32
19,CCCACAGACGGACACACACACATATATATATATATA [CACACA_site4351],9.81
20,TATTAAACTAAATGTAGTACATACACAAAAGAAACC [XGTACX_site606],9.75
21,AAAAAGAAAATATATACACACCAAAAAAAAAAAAAA [CACACA_site5698],9.46
22,CTATATGTATAAAGTTGTACAGTTTTTCAAAGTTAA [XGTACX_site6652],9.03
23,CTATAATAATAAAGTGAACACACACCGATAATATAT [CACACA_site9377],9.78

row,Sequence,gcPBM binding intensity (ln)
1,AAATAATTTGTTGACACACACACACCCATACATATA [CACACA_site2285],10.2
2,CATTTATTTTTGTTCTGTACATAAAGATGAACAAAA [XGTACX_site6797],8.81
3,GTTTAACTGTTTTATACACACAATGTATCCAATAAA [CACACA_site5612],9.49
4,ATAAAATACATATAAACACACATATAAACCGACATA [CACACA_site2477],10
5,CATATAAATATATATACACACACACCGTAATACATA [CACACA_site9158],10.2
6,CATTATGATTAAATATGTACATATTATTATATAAAT [XGTACX_site2477],9.08
7,TATTGTATGGTAGGATATGATGTTATTTGTTATAAT [CACACA_negctrl_site202],9.45
8,TATACACATAGACACACACACAAAAAAAAAAAAAAA [CACACA_site6338],9.73
9,ATAAATAAAAACACAAAACAAAACAAAACAAAACAA [CACACA_negctrl_site1257],9.41
10,CATATATACGCATACACACACACACCCACACCCACA [CACACA_site1725],10.2
11,AAAAAACATACATACACACACATAAATATATATATT [CACACA_site2699],10.1
12,AAAAAAAATTCACACTGTACAAAAGCATAAATAAAC [XGTACX_site5408],9.75
13,TTTCTATTTCCTTCACATCTTTTCATCTTTTTTTTT [CACACA_negctrl_site1110],9.71
14,TTAATTATAATTATATGTACGAACTTTTTTTTTTTT [XGTACX_site6586],9.14
15,ATATATATATATATATATATATATATATATTATATA [XGTACX_negctrl_site48],8.89
16,CATATACACGAACACACACACATATATATATATATA [CACACA_site4437],9.84
17,CACACGCACGGACACACACACATATAAAATCTATAT [CACACA_site6428],9.91
18,TAATATACTTAATACACACACGAATATTTATAAATA [CACACA_site6675],9.73
19,CACAAATATATACATACACACATATATACGCATATA [CACACA_site395],9.72
20,AGATAAAATATATACACACACATAAATACGTACAAA [CACACA_site1086],10.1
